One may read the inhibition as the change of the read-out against control, counted positive when it falls.

Experiment [1] deals with Protein kinase C gamma type (Homo sapiens) (UniProt P05129). The following applies: at 1 µM.
Experiment [2] addresses T1, Protein kinase C iota type (Homo sapiens) (UniProt P41743).
T1 sequence (whole entry): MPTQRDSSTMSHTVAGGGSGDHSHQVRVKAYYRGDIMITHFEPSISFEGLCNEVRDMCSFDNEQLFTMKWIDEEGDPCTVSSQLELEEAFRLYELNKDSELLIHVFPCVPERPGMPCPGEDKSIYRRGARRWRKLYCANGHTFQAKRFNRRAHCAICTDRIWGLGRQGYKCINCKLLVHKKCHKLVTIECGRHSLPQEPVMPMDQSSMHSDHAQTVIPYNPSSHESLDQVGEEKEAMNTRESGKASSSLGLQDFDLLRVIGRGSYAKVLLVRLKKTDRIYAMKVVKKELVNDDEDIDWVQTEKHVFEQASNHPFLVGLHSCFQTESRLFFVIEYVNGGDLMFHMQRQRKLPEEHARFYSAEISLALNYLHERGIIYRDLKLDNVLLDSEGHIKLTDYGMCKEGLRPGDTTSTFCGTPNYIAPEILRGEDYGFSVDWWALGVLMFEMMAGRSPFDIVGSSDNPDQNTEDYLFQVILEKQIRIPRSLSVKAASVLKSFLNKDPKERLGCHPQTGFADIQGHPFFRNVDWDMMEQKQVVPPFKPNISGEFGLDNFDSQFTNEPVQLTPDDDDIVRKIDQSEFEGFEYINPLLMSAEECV
The following applies: at 0.1 µM.

In experiment [3] the target is T1, Protein kinase C iota type (Homo sapiens). Conditions: at 1 µM.
Experiment [4] addresses Protein kinase C theta type (Homo sapiens) (UniProt Q04759). Conditions: at 0.1 µM.
The target is the same in experiment [5]. Conditions: at 1 µM.
Experiment [6] addresses Protein kinase C beta type (Homo sapiens) (UniProt P05771). Conditions: at 0.1 µM.
Experiment [7] shares this target. Conditions: at 1 µM.
Experiment [8] concerns the target T2, Serine/threonine-protein kinase D1 (Homo sapiens) (UniProt Q15139).
T2 sequence (whole entry): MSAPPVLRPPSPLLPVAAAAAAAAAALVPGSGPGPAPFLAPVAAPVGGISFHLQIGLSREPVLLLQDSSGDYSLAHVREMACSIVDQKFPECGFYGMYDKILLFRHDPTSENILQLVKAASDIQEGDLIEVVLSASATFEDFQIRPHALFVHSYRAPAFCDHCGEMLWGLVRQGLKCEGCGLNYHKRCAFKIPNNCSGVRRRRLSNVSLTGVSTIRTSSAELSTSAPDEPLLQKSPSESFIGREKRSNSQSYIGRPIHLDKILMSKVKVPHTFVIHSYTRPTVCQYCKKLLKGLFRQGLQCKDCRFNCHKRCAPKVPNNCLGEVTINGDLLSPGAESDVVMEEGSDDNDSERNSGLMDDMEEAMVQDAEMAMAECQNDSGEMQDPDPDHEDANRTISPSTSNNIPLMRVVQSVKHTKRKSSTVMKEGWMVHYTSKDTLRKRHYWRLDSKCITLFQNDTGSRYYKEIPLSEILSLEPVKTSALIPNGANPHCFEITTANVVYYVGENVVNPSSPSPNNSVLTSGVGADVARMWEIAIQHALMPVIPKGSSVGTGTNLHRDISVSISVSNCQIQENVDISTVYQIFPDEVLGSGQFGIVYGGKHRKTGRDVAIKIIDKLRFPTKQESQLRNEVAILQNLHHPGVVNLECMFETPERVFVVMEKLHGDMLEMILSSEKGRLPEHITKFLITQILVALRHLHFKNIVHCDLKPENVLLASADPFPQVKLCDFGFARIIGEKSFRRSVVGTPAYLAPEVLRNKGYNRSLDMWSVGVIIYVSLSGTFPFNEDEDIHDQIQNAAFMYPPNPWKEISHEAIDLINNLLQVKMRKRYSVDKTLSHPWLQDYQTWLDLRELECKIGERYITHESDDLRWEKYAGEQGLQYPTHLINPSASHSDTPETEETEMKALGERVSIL
The following applies: at 0.1 µM.

The target of experiment [9] is T2, Serine/threonine-protein kinase D1 (Homo sapiens). The following applies: at 1 µM.
Experiment [10] addresses T3, Serine/threonine-protein kinase D2 (Homo sapiens) (UniProt Q9BZL6).
T3 sequence (whole entry): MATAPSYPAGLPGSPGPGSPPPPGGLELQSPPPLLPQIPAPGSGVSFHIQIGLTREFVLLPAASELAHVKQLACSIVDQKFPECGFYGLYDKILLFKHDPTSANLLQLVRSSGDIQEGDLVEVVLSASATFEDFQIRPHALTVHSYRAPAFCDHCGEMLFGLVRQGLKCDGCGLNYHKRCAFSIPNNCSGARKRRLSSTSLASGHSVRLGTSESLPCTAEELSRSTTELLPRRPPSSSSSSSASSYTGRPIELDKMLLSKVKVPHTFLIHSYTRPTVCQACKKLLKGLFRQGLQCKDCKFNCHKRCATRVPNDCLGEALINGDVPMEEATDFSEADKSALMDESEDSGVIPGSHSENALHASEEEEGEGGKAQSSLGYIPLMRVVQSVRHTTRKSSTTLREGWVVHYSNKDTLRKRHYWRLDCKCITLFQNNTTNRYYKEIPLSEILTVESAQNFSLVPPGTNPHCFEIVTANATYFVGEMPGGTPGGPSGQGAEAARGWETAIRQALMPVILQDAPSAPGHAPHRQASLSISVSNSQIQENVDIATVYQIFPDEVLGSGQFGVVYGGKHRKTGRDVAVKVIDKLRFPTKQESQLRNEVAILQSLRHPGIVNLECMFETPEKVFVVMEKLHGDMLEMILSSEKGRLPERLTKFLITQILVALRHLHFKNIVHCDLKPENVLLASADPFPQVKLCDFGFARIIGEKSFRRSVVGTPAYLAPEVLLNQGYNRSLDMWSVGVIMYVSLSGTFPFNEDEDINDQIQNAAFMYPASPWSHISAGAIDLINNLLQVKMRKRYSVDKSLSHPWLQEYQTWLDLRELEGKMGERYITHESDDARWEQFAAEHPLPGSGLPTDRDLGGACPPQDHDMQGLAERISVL
The following applies: at 0.1 µM.

The target of experiment [11] is T3, Serine/threonine-protein kinase D2 (Homo sapiens). The following applies: at 1 µM.
In experiment [12] the target is T4, Serine/threonine-protein kinase D3 (Homo sapiens) (UniProt O94806).
T4 sequence (whole entry): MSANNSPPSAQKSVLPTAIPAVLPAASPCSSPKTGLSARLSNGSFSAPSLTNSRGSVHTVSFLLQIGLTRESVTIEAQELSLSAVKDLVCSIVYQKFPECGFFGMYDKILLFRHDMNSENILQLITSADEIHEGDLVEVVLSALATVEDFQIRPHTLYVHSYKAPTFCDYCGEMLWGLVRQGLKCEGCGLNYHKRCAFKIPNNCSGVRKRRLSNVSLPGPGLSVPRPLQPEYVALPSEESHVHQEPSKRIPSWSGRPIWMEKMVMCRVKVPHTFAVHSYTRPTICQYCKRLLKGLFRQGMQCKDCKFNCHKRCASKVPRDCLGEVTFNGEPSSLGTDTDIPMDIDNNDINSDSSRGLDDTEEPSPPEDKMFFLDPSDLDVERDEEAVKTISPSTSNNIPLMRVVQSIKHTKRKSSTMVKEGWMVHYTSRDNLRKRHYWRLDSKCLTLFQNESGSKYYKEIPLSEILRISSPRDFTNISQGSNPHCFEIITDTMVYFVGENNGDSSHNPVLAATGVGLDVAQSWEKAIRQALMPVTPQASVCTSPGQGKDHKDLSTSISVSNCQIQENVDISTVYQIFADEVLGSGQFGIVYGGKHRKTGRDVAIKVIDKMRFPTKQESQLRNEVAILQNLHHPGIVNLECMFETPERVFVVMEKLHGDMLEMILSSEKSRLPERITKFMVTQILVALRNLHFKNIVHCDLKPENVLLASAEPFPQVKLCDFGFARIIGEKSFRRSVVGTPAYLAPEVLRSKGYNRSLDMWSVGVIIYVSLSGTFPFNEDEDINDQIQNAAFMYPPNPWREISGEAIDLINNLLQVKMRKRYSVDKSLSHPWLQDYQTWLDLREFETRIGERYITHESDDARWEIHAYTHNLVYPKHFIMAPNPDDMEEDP
Conditions: at 0.1 µM.

The target in experiment [13] is T4, Serine/threonine-protein kinase D3 (Homo sapiens). The following applies: at 1 µM.
Experiment [14] has as its target T5, cGMP-dependent protein kinase 1 (Homo sapiens) (UniProt Q13976).
T5 sequence (whole entry): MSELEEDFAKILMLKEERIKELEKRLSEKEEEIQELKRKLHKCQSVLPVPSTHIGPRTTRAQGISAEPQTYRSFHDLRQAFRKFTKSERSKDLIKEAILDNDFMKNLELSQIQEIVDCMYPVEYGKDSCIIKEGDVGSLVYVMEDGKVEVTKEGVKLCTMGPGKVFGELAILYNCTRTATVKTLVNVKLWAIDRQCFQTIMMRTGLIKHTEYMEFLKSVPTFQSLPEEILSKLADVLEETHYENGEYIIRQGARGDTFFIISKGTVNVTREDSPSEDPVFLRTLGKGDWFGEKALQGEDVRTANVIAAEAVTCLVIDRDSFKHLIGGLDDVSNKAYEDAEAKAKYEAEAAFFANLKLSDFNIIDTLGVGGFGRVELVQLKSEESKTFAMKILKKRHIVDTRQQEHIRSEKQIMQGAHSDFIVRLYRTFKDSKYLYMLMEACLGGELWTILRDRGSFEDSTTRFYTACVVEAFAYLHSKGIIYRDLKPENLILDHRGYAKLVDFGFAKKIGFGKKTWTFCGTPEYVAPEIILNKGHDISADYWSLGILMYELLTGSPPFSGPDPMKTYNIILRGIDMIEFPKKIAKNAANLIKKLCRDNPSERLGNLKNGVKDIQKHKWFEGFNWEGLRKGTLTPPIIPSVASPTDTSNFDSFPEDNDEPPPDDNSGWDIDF
The following applies: at 0.1 µM.

The target in experiment [15] is T5, cGMP-dependent protein kinase 1 (Homo sapiens). The following applies: at 1 µM.
Experiment [16] concerns the target T6, cGMP-dependent protein kinase 2 (Homo sapiens) (UniProt Q13237).
T6 sequence (whole entry): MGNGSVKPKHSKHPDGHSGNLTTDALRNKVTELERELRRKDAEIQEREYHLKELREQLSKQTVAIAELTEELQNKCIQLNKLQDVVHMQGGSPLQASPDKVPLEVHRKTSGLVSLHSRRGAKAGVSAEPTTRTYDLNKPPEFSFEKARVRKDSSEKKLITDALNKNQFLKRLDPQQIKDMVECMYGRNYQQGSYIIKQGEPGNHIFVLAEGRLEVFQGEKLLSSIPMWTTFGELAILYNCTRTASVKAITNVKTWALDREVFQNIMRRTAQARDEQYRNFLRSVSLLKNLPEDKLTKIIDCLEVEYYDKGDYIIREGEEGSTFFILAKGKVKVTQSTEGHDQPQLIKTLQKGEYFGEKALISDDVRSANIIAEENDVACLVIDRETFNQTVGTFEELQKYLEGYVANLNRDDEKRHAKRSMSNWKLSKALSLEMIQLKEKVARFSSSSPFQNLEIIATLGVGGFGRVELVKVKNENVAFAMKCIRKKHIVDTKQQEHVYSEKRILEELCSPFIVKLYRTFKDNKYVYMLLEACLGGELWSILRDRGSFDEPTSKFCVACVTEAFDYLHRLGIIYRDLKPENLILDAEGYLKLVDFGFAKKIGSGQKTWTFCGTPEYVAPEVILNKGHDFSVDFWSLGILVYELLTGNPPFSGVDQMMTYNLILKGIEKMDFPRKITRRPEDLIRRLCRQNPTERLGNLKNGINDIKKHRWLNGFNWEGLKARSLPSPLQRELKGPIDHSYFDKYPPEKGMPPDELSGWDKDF
Conditions: at 0.1 µM.

The target in experiment [17] is T6, cGMP-dependent protein kinase 2 (Homo sapiens). Conditions: at 1 µM.
The target of experiment [18] is T7, cAMP-dependent protein kinase catalytic subunit PRKX (Homo sapiens) (UniProt P51817).
T7 sequence (whole entry): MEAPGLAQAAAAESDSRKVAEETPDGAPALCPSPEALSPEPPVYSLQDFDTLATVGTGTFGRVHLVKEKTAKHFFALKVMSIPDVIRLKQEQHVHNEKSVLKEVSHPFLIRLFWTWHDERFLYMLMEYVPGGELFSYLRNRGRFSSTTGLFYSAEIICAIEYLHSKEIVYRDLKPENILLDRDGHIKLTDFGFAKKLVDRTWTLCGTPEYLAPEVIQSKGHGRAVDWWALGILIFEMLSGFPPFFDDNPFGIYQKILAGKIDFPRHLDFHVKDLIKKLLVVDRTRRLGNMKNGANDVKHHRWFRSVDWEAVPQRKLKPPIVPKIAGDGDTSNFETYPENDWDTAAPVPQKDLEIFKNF
The following applies: at 0.1 µM.

The target of experiment [19] is T7, cAMP-dependent protein kinase catalytic subunit PRKX (Homo sapiens). Conditions: at 1 µM.
Experiment [20] deals with Rho-associated protein kinase 1 (Homo sapiens) (UniProt Q13464). The following applies: at 0.1 µM.
Sequence of Rho-associated protein kinase 1 (Homo sapiens) (Q13464 2-1354 limits assumed): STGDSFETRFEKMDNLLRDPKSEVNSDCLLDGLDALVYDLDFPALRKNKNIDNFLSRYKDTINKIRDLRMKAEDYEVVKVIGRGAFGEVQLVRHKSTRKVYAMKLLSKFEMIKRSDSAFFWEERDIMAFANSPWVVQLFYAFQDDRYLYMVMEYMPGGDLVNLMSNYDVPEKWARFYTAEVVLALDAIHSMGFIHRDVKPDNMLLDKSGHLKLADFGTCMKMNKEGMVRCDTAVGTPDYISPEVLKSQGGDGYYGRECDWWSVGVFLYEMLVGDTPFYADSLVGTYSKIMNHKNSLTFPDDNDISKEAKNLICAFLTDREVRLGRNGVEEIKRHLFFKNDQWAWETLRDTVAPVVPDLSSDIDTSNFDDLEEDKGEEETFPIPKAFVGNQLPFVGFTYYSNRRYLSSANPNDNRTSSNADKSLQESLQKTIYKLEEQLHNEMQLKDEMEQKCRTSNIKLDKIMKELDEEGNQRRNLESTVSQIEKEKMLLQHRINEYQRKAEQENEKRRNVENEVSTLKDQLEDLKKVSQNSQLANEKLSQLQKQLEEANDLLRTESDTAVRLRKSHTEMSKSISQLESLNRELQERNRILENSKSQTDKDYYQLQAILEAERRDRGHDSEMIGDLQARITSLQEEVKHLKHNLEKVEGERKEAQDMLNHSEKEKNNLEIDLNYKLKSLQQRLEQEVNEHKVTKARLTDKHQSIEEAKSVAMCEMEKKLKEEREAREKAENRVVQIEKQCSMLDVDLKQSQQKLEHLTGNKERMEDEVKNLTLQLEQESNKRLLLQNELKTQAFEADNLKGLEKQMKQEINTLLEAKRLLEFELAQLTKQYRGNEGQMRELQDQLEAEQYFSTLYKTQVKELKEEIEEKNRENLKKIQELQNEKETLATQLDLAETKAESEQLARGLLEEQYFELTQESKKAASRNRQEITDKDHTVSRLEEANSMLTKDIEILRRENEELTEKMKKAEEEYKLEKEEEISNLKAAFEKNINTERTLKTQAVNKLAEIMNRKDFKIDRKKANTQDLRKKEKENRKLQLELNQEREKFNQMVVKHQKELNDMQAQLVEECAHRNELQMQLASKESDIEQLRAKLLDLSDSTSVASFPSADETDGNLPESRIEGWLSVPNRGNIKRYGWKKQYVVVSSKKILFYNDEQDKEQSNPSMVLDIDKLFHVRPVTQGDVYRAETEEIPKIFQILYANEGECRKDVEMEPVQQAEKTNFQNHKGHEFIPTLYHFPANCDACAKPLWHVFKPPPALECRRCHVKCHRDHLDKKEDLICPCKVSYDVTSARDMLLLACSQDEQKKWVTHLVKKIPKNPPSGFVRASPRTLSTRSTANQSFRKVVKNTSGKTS

Sequence of Protein kinase C beta type (Homo sapiens) (P05771 2-671 limits assumed): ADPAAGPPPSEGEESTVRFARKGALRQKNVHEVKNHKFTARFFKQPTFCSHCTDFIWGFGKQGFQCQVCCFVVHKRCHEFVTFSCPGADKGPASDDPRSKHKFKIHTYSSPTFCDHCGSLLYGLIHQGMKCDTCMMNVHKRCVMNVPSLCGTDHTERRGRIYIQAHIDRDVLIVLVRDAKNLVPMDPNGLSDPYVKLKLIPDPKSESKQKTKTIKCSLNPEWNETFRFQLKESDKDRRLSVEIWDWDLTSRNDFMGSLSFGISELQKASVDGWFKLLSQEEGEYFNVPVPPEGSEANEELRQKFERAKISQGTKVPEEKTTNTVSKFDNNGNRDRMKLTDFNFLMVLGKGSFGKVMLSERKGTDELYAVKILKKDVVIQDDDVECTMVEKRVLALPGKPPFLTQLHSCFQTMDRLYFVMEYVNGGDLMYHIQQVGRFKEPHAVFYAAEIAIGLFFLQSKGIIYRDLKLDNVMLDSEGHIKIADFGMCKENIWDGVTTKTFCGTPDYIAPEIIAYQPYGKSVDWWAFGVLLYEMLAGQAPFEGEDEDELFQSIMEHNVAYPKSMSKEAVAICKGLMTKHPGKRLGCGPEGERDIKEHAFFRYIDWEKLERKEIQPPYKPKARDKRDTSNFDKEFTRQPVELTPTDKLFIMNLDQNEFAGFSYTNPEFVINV
Sequence of Protein kinase C theta type (Homo sapiens) (Q04759 whole entry, looked up): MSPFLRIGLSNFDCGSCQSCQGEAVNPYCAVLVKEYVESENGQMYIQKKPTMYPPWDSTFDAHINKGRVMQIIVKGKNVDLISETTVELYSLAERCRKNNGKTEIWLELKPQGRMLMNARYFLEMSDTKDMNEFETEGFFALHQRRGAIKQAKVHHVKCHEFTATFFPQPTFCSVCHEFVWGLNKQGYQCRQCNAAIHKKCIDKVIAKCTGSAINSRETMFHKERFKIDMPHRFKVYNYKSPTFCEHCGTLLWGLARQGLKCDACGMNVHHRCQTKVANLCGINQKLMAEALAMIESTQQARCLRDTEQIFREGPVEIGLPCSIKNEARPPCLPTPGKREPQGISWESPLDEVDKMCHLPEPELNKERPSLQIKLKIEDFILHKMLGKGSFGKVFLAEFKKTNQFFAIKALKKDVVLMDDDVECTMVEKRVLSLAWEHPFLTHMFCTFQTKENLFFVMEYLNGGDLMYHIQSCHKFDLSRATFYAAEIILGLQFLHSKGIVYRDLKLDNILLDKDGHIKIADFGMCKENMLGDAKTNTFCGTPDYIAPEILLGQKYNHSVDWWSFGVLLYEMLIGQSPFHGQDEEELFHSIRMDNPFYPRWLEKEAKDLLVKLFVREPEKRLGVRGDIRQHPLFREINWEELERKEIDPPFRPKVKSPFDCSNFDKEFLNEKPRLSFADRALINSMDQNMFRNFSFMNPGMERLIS

Consider `Fc1ccc(-c2ncn(C3CCNCC3)c2-c2ccnc(Oc3ccccc3)n2)cc1`, for which the inhibition in experiment [1] stood at 2.28%; in [2], 0.81%; in experiment [3] it was 1.84%; in experiment [4], 1.21%; in experiment [5] it was 1.59%; in [6] it was 1.22%. Also, the inhibition in [7] was 5.65%; in experiment [8] it was -1.04%; in experiment [9], 0.79%; in experiment [10] it was -1.14%; in experiment [11], 4.29%; in experiment [12], -1.84%. The inhibition in [13] is 2.37%; in experiment [14], 0.84%; in [15] it was 0.86%; in experiment [16], 0.69%; in experiment [17] it was 0.2%; in experiment [18] it was 1.64%. For the same compound, the inhibition stood at 1.63% in [19] and 0.65% in [20].

For the origin of these results see ChEMBL document CHEMBL1961873, “Compounds: GSK PKIS; Assays: Nanosyn kinase panel” (2012).
